Each structure is given as a SMILES string. Several values for one entry are separate records, joined by “and”; a condition that tells them apart may be missing. Equal values may be shown once. Hit rate of the full screen: of about 330,000 compounds, about 1,500 (0.45%) were called active. Inconclusive results (about 6%) are left out. The sample holds actives, similar compounds and a random draw of the others, so the mix is not that of the screen. The call rests on the fitted dose curve; tested in A549 cells. A structure can be active in one record and inactive in another.
On the % scale 0 is the no-effect control and ±100 the full control effect; potency means the concentration at half of the fitted maximal effect.

This experiment is described as follows: qHTS for Stage-Specific Inhibitors of Vaccinia Orthopoxvirus: Venus Reporter Primary qHTS. Further: nearly all actives have a fitted effect of over 30% in size. Conditions: Vaccinia virus Venus reporter expression, fluorescence; series mostly up to 36.5 µM; activity change, negative = inhibition: at the top concentration. (In general: qHTS replaces the single test concentration by a dilution series.)
For `CCC(C(=O)NC(C)(C)C)n1c(-c2ccccc2)nc2ccccc21` (configuration not stated), the “activity change, negative = inhibition” value is -3.62% (inactive).
Still for that read-out and setting: as for `Cc1cc(Br)cn2c(Cc3ccsc3)c(-c3ccc(C#N)cc3)nc12`, the figure is -6.63% (inactive); as for `CCOC(=O)C1=CC[C@@H](c2ccncc2)N(S(=O)(=O)c2ccc(C)cc2)C1`, -22.6% (inactive).
With `CN(Cc1ccccc1F)c1cc2c(c3c1ccn3C)C1CCC2O1` (configuration not stated), the “activity change, negative = inhibition” value was -5.91% (inactive).
Same read-out and setting: as for `COc1ccc(-c2csc(C(O)c3cccc(Cl)c3)n2)cn1` (configuration not stated), the figure is -10.5% (inactive); as for `COc1ccc(/C=C2\SC(=S)N(CCC(=O)N3CCOCC3)C2=O)cc1OC`, -26.8% (inactive).
On the same count and under the same terms, as for `C=CCC[C@H](CCCCC)OC(=O)/C=C/[C@H](O)[C@@H](O)C[C@@H](O)CC=C`, the figure is -17.3% (inactive); as for `CCOC(=O)N1C(=O)C[C@](Sc2ccc(C)cc2)(C(=O)OC)[C@H]1c1ccccc1`, 8.58% (inactive).
Same read-out and setting: as for `COc1cc(CNc2ncnc3c2ncn3[C@H]2CN(Cc3cccs3)C[C@@H](CO)O2)cc(OC)c1OC`, the figure is -6.64% (inactive).
With `N#Cc1c(Cl)c(Cl)c(Cl)c(C#N)c1Cl`, the Potency entry is “inactive and 14.1 µM (active)”.
On to `CCc1oc(-c2ccc(OC)cc2)c(C(=O)OCCCCCO)c1C(C)OCCO` (configuration not stated), for which the “activity change, negative = inhibition” value is 3.76% (inactive).
For the compound `COc1ccc(CN(Cc2ccccc2)C(=O)c2ccc(O)cc2)cc1COc1ccc(NC(C)=O)cc1`, the “activity change, negative = inhibition” value was -14.1% (inactive).
Consider `Cc1ccc(-c2nc3c(Cl)cc(C(F)(F)F)cn3c2Cc2cccc(Cl)c2)cc1`, for which the “activity change, negative = inhibition” value is 6.36% (inactive).
`CCOc1cc(N2CCOCC2)c(OCC)cc1NC(=O)COc1cccc2cccnc12`: the Potency is 12.6 µM (active).
For `CCCCC[C@H](C)N1C[C@@H](COCc2ccccc2)Oc2cc(N3CC[C@@H](N(C)C)C3)ccc2S1(=O)=O`, the “activity change, negative = inhibition” value is -10.3% (inactive).
Same read-out and setting: as for `CNC(=O)C(NC(=O)c1ccccc1)=C(C)C`, the figure is -8.97% (inactive); as for `COC(=O)[C@@]12C[C@@H](CC(=O)NCc3cccc(C(F)(F)F)c3)C(=O)N(Cc3ccco3)C1=CCC(C)(C)C2`, -29.1% (inactive); as for `CCN(CC)c1ccc(/C=C/c2c(C)cnc3ccc(C)cc23)cc1`, -14.2% (inactive).
In the case of `CC(C)C[C@H](NC(=O)Nc1cccc(C(F)(F)F)c1)C(=O)O`, the “activity change, negative = inhibition” value was -0.745% (inactive).
On the same count and under the same terms, as for `CCOC(=O)[C@]12CCC=C1N(Cc1cccc3ccccc13)C(=O)[C@H](CC(=O)NCc1cccc(C(F)(F)F)c1)C2`, the figure is -28.4% (inactive).
For the compound `COc1ccc(-c2nn(-c3ccccc3)cc2/C=N/Nc2ccccn2)cc1OC`, the Potency is 14.1 µM (active).
`COc1cc(C(O)c2nc(-c3cnn(C)c3)cs2)ccc1F` (configuration not stated): the “activity change, negative = inhibition” value was 4.96% (inactive).
Turning to `Fc1ccc2[nH]c3c(N4CCN(Cc5ccc6c(c5)OCO6)CC4)ncnc3c2c1`, the Potency is 6.31 µM (active).
With `COC(=O)Cc1ccc(OC2(C)CCN(Cc3ccc4c(c3)OCCO4)C2)cc1` (configuration not stated), the “activity change, negative = inhibition” value is -6.83% (inactive).
On to `C=C(C)C(=O)O[C@H]1C/C(C)=C\C(=O)/C=C(\C)[C@H](O)[C@@H]2OC(=O)C(=C)[C@@H]21`, for which the Potency is 10 µM (active).
On the same count and under the same terms, then `COC1CC(OC2CC[C@@]3(C=O)C4CC[C@]5(C)C(C6=CC(=O)OC6)CC[C@@]5(O)C4CC[C@]3(O)C2)OC(C)C1O` (some centres not stated), with 0.282 µM (active).
As to `COc1cccc(/C=C2\SC(=S)N(CCCC(=O)N3CCOCC3)C2=O)c1`, the Potency was 12.6 µM (active).
On to `CN1CCN(c2nc3c(c(=O)[nH]c(=O)n3C)n2Cc2cccc3ccccc23)CC1`, for which the “activity change, negative = inhibition” value was -21.5% (inactive).
Same read-out and setting: as for `CCOc1cc(C=NNC(=O)CCCC(=O)NN=Cc2ccc(O)c(OCC)c2)ccc1O`, the figure is 4.08% (inactive).
Same read-out and setting: as for `Fc1cccc(Cc2c(-c3cccc(Cl)c3)nc3ccc(Br)cn23)c1`, the figure is -4.21% (inactive); as for `O=C(Nc1ccc(C(=O)N2CCOCC2)cc1)Nc1cccc(C(F)(F)F)c1`, -15.9% (inactive).
Same read-out and setting: then `Cc1ccccc1Cn1c(C)c(C(=O)NCc2cccc(C(F)(F)F)c2)sc1=O`, with -8.3% (inactive); and `CC(C)CNc1ncnc2c1cnn2Cc1ccc(Cl)cc1`, with -9.44% (inactive).
As to `Cc1csc(NCC(=O)c2c[nH]c3ccccc23)n1`, the “activity change, negative = inhibition” value was -23% (inactive).
Same read-out and setting: as for `COc1ccc(OC)c(Cc2nnc(CCC(=O)NC3CCCC3)o2)c1`, the figure is -24.9% (inactive); as for `COc1ccc(Br)c(Cn2c(C)c(C(=O)NCc3cccs3)sc2=O)c1`, -4.37% (inactive).
As to `NC(c1ccccc1)c1csc(NC(=O)Nc2cccc(C(F)(F)F)c2)n1` (configuration not stated), the Potency was 11.2 µM (active).
As for `Cc1c(CCO)sc[n+]1CC(=O)c1ccc2ccccc2c1`, the “activity change, negative = inhibition” value was 1.96% (inactive).
On the same count and under the same terms, as for `Cc1c(Cl)c([N+](=O)[O-])nn1CCCC(=O)Nc1cc(Cl)ccc1Cl`, the figure is -17.6% (inactive); as for `Cc1cnc(CNc2nc(-c3cccnc3)nc3ccccc23)cn1`, 0% (inactive).
On the same count and under the same terms, then `COc1ccc2c(c1)NC(=O)C2CC(=O)N1CCOc2c(cc(-c3cnc4ccccc4c3)cc2OC)C1` (configuration not stated), with -10.6% (inactive).
For `NCCCCC(C(=O)O)N(C(=O)OCc1ccccc1)C(=O)OCc1ccccc1` (configuration not stated), the “activity change, negative = inhibition” value is -4.22% (inactive).
Take `O=C(NC1CCCC1)C1c2ccccc2OCC(=O)N1Cc1ccccc1` (configuration not stated): the “activity change, negative = inhibition” value was 0.451% (inactive).
Same read-out and setting: as for `COc1ccc2c(c1O)-c1cccc3c1[C@@H](C2)N(C)CC3`, the figure is -9.77% (inactive); as for `CC(=O)Nc1cccc(-c2cc(NC(C)=O)c3ncc(-c4ccccc4)n3c2)c1`, -4.03% (inactive).
For the compound `CCCc1ccc(OCc2ccc(C(=O)N/N=C/c3cccc([N+](=O)[O-])c3)o2)c(OC)c1`, the Potency was 7.08 µM (active).
On to `CN(O)C(=S)c1ccccc1`, for which the Potency is 11.2 µM (active).
As to `COC(=O)[C@@]12C[C@@H](CC(=O)N3CCCCC3)C(=O)N(Cc3ccc4c(c3)OCO4)C1=CCC(C)(C)C2`, the “activity change, negative = inhibition” value was -19.4% (inactive).
Regarding `CSc1nc(-c2ccccc2)nc(C(Cl)Cl)n1`, the Potency is 10 µM (active).
Take `COc1cccc(C(O)c2nc(-c3ccc(C)c(C)c3)cs2)c1` (configuration not stated): the “activity change, negative = inhibition” value was -9.02% (inactive).
The same measure, in the same setting: then `CC(C)C[C@H]1CN([C@@H](Cc2ccccc2)CN2CCC[C@@H]2CN2C(=O)C(=O)NC[C@@H]2Cc2ccc(O)cc2)C(=O)C(=O)N1CCc1ccccc1`, with -8.63% (inactive).
On to `CN(C)c1cccc(NC(=O)c2ccc(-c3ccc(F)c(F)c3)c3ccoc23)c1`, for which the “activity change, negative = inhibition” value is -9.75% (inactive).
Consider `Cc1cc2nc(-c3ccc(Cl)cc3)c(Cc3cccc(F)c3)n2c(C)c1Br`, for which the “activity change, negative = inhibition” value was 6.13% (inactive).
On the same count and under the same terms, as for `OC(Cc1ccc2ccccc2n1)c1ccc(Cl)c(Cl)c1` (configuration not stated), the figure is -26.4% (inactive); as for `Cc1ccc(C(=O)Nc2nc3ccc(Cl)cc3s2)o1`, -7.19% [at 7.34 µM] (inactive); as for `O=C(NCc1cccnc1)c1cc(C2CCCN(C(=O)C3CCCCC3)C2)on1` (configuration not stated), 1.16% (inactive).
Regarding `Cc1c(Cl)c([N+](=O)[O-])nn1Cc1ccc(C(=O)N/N=C\c2cc(Cl)ccc2O)o1`, the Potency was 5.62 µM (active).
